Data published in PubChem BioAssay AID743279 (National Center for Advancing Translational Sciences (NCATS), 2014).
About 17,000 (4.7%) of roughly 360,000 compounds were called active. Roughly 5% stayed inconclusive and do not appear here. The sample holds actives, similar compounds and a random draw of the others, so the mix is not that of the screen. No stated cut-off is given here; in the data, active means activity change below about -50%; inconclusive means mostly about -30% to -49%; inactive means weaker than that.
On the % scale 0 is the no-effect control and ±100 the full control effect.

Assay: qHTS for Inhibitors of Inflammasome Signaling: IL-1-beta AlphaLISA Primary Screen
Conditions: THP-1 LPS/ATP IL-1B secretion, 16 h; at 57.5 µM, hits give low values
Summary of the method: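 THP-1 cells pretreated 1 hr with compounds (up to 57.5 uM final), then stimulated with LPS (250 ng/mL final) plus ATP (1.25 mM final); secreted IL-1B measured by AlphaLISA after 16 hr, decreased signal indicating inhibition.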
In the case of `Cc1ccc(-c2nc(C)sc2CC(=O)OCC(=O)Nc2c(F)cccc2F)cc1`, the activity change is reported as 8.31% (inactive).
For `CCn1c(NCCc2ccc(OC)c(OC)c2)nc2c1c(=O)n(C)c(=O)n2C`, the activity change was 5.08% (inactive).
With `COc1ccc(N2C(=O)CC(N3CCC(C(N)=O)CC3)C2=O)cc1` (configuration not stated) the activity change was -4% (inactive).
In the case of `Cc1cccc(NC(=O)NC(=S)NC(=O)c2ccccc2)c1`, the activity change is reported as -7.59% (inactive).
For `CCN1C[C@@H]2[C@@H]3C(=O)N(Cc4ccccc4)C(=O)[C@@H]3[C@](C)(C1=O)N2C(=O)c1ccc(C(C)(C)C)cc1`, the activity change was 0% (inactive).
In the case of `S=C(NCC1COc2ccccc2O1)Nc1ccc(Br)cc1` (configuration not stated), the activity change is reported as 0% (inactive).
For `COc1ccc(-n2c(-c3ccc(Cl)cc3)n[nH]c2=S)c(OC)c1`, the activity change was -15.4% (inactive).
With `COc1cc(C=C(OC(C)=O)c2ccc3c(c2)OCO3)cc(OC)c1OC` the activity change was 24.5% (inactive).
For `Cc1ccc(OCC(O)CN2CCN(CC(O)COc3ccc(C)cc3Cl)CC2)c(Cl)c1` (configuration not stated), the activity change was 4.54% (inactive).
For `C=CC[n+]1c(-c2ccc(C)cc2)csc1NNC(=O)Nc1ccccc1`, the activity change was -79.2% (active).
With `CCOc1ccc(NS(=O)(=O)c2ccc(C(=O)NCC3CCCO3)cc2)cc1` (configuration not stated) the activity change was 8.79% (inactive).
With `N#C/C(=C\c1ccc(-c2cccc([N+](=O)[O-])c2)o1)C(=O)NCCN1CCOCC1` the activity change was -79.4% (active).
With `O=C(CCC(=O)N1CCN(S(=O)(=O)c2ccc(Cl)cc2)CC1)NCc1cccc(C(F)(F)F)c1` the activity change was -52.1% (active).
For `CC(=O)Nc1ccc(C(=O)/C=C/c2ccc[nH]2)cc1`, the activity change was -9.5% (inactive).
In the case of `COC(=O)c1sc2[nH]c(=S)n(N)c(=O)c2c1C`, the activity change is reported as 6.13% (inactive).
For `O=C(CNC(=O)N1CC(=O)Nc2ccccc21)Nc1ccc(Br)cc1F`, the activity change was 16.8% (inactive).
In the case of `O=C(Cc1ccc(S(=O)(=O)N2CCOCC2)s1)Nc1ccc(Br)c(C(F)(F)F)c1`, the activity change is reported as -61% (active).
For `CS/C(=C\[N+](=O)[O-])Nc1ccc(C)cc1`, the activity change was -131% (active).
For `O=C(CN(Cc1ccc(Br)cc1)S(=O)(=O)c1ccccc1)NCc1ccncc1`, the activity change was -5.94% (inactive).
In the case of `CCc1ccc(C(CNc2nc(C(F)(F)F)nc3ccccc23)N(C)C)cc1` (configuration not stated), the activity change is reported as -104% (active).
For `Cc1ccc(C(=O)Nc2c(C#N)c(C)c(C)n2Cc2ccccc2)cc1`, the activity change was -11.6% (inactive).
In the case of `CCN(CC)CCNC(=O)c1ccc(NC(=O)c2c(F)cccc2Cl)cc1`, the activity change is reported as -73.3% (active).
In the case of `COc1cc(C2c3cc4c(cc3C(O)C3COC(=O)C23)OCO4)cc(OC)c1OC` (configuration not stated), the activity change is reported as -3.2% (inactive).
With `CC(C)(C)CC(=O)Nc1nc(C(N)Cc2ccc(C(F)(F)F)cc2)cs1` (configuration not stated) the activity change was -83.8% (active).
With `COc1ccc2sc(-c3ccc(N(C)C)cc3)c(C#CCO)c2c1` the activity change was -3.05% (inactive).
For `Cc1[nH]c2ccccc2c1C(=O)CSCC(=O)O`, the activity change was 10.6% (inactive).
In the case of `COC(c1ccccc1)(c1ccccc1)C(Oc1nc(C)cc(C)n1)C(=O)O` (configuration not stated), the activity change is reported as 17.2% (inactive).
For `O=C(N/N=C\c1ccc(Br)cc1)c1ccc(Cn2cccn2)o1`, the activity change was -3.71% (inactive).
With `COc1ccccc1-n1nnnc1S(=O)(=O)Cc1ccc(Cl)cc1` the activity change was -119% (active).
With `CC1C(=O)Nc2ccccc2N1C(=O)c1c(F)cccc1F` (configuration not stated) the activity change was -9.24% (inactive).
With `Cc1cccc2cc(CN(Cc3nnnn3Cc3ccccc3)C3CCCC3)c(=O)[nH]c12` the activity change was -64.3% (active).
With `CC1CC(C)CN(c2ccc(S(=O)(=O)N3CCOCC3)cc2)C1` (configuration not stated) the activity change was -9.62% (inactive).
With `Cc1csc(=O)n1CCC(=O)OCC(=O)Nc1ccc(N2CCOCC2)cc1` the activity change was 0% (inactive).
With `CC(C)Cc1ccc(-c2cc3nc(NCc4cccc(Cl)c4)ccn3n2)cc1` the activity change was 16.6% (inactive).
For `CC(Nc1nc(N2CCOCC2)nc2ccccc12)c1ccccc1` (configuration not stated), the activity change was 0% (inactive).
With `O=C(NCC(c1ccco1)N1CCc2ccccc21)c1cccc(F)c1` (configuration not stated) the activity change was -86.4% (active).
In the case of `Cc1ccc(-c2nc3c(Cl)cc(C(F)(F)F)cn3c2Cc2cccc(Cl)c2)cc1`, the activity change is reported as 41.1% (inactive).
For `COc1ccc(NC(=O)CC2SC(N3CCCCC3)=NC2=O)cc1OC` (configuration not stated), the activity change was 3.71% (inactive).
For `CCOc1ccccc1NC(=S)C(=C([O-])c1ccc2c(c1)OCCO2)[n+]1ccc(CC)cc1`, the activity change was 3.49% (inactive).
With `c1ccc(-c2ccccc2OCCN2CCCCC2)cc1` the activity change was -0.581% (inactive).
For `O=C(O)c1ccc2c(c1)C(=O)N(c1ccc(/C=C/C(=O)c3ccccc3)cc1)C2=O`, the activity change was -154% (active).
With `Cc1ccc(N=C2NC(=O)/C(=C/C=C/c3ccco3)S2)cc1C` the activity change was -91.3% (active).
In the case of `C=CCn1c(SCC(=O)CC(=O)OCC)nc2cc(C(=O)N3CCC(C(N)=O)CC3)ccc2c1=O`, the activity change is reported as -3.87% (inactive).
In the case of `CC(C)Cc1nnc(N)s1`, the activity change is reported as -2.84% (inactive).
With `CCC(C)(C)NC(=O)CN(Cc1cccs1)C(=O)CNS(=O)(=O)c1ccc(F)cc1` the activity change was 4.73% (inactive).
With `Cc1ccc(Nc2c(O)nc[nH]c2=O)cc1C` the activity change was 13.4% (inactive).
For `CCN(C(=O)CN1C(=O)/C(=C/c2ccc(F)cc2)SC1=S)C1CCS(=O)(=O)C1` (configuration not stated), the activity change was 0% (inactive).
For `CN(Cc1c(F)cccc1Cl)C(=O)COC(=O)Cn1cnc2ccccc2c1=O`, the activity change was 12.8% (inactive).
For `c1ccc(Nc2nc(N3CCOCC3)c3ccccc3n2)cc1`, the activity change was -109% (active).
For `CCc1nc2c(OCc3ccc(C(F)(F)F)cc3)cccn2c1N(C)C(=O)CC(C)C`, the activity change was -8.97% (inactive).
In the case of `CCc1nc2c(OCCOc3ccc(F)cc3)cccn2c1N(C)C(=O)c1ccccc1F`, the activity change is reported as -11.7% (inactive).
In the case of `COc1ccc(C(CCN(Cc2ccc(OC)c(OC)c2)C(=O)CCl)c2ccccc2)cc1` (configuration not stated), the activity change is reported as -101% (active).
For `O=C1C2C3C=CC(C4CC34)C2C(=O)N1/N=C/c1ccc(-c2ccccc2[N+](=O)[O-])o1` (configuration not stated), the activity change was 5.29% (inactive).
With `CCN(CC)S(=O)(=O)c1ccc(NC(=O)c2cnc(C)cn2)cc1` the activity change was 57% (inactive).
For `O=S(=O)(O)c1cc2onnc2c2ccccc12`, the activity change was 0% (inactive).
With `CCOC(=O)CSc1nnc(CNc2ccc(F)cc2)o1` the activity change was 3.99% (inactive).
In the case of `CCCS(=O)(=O)N1CCC(CCOc2ccccc2)(C(=O)OCC)CC1`, the activity change is reported as 30.8% (inactive).
In the case of `Cc1ccc2c(c1)C1CN(C)CCC1N2S(=O)(=O)c1cccc(F)c1` (configuration not stated), the activity change is reported as -15.5% (inactive).
For `O=S(=O)(c1ccc(Br)cc1)c1nc(-c2ccccc2)oc1NCc1cccnc1`, the activity change was -18.2% (inactive).
In the case of `Cn1c(NN)nc2sc3c(c2c1=O)CCC3`, the activity change is reported as 26.1% (inactive).
With `COc1ccc(/C=C/C(=O)OCC(=O)N2CCN(S(=O)(=O)c3ccc(C)cc3C)CC2)cc1OC` the activity change was 1.01% (inactive).
In the case of `COCCNC(=O)/C(C#N)=C/c1nc(N(C)C)n(-c2ccc(F)cc2)c1Cl`, the activity change is reported as -69.9% (active).
In the case of `CO/N=C/c1ccc(N2CCN(C(=O)c3cccc(Cl)c3)CC2)c([N+](=O)[O-])c1`, the activity change is reported as -16.9% (inactive).
In the case of `CCCNC(=O)C1(C)CCN1C(=O)C1(c2ccccc2)CC1` (configuration not stated), the activity change is reported as 0% (inactive).
In the case of `CC(=O)NCCc1ccc(S(=O)(=O)N(C)C2CCS(=O)(=O)C2)cc1` (configuration not stated), the activity change is reported as 0% (inactive).
For `CCCOc1ccc(NC(=O)C2CCCNC2=O)cc1` (configuration not stated), the activity change was -6.06% (inactive).
With `Nc1nc2c(Br)ccc(Br)c2cc1C(=O)NCCc1ccccc1` the activity change was 0% (inactive).
With `Cc1ccc(-c2noc(CSc3nnc(-c4cccs4)n3C)n2)cc1` the activity change was 34.2% (inactive).
For `CC1(C)OC(=O)C2=C(CC(c3ccccc3)OC2CCc2ccccc2)O1` (configuration not stated), the activity change was -7.82% (inactive).
In the case of `COCCCn1c(=O)/c(=C/c2ccccc2OC(C)C)s/c1=C(\C#N)C(=O)Nc1ccc(C(=O)O)cc1`, the activity change is reported as -11.6% (inactive).
In the case of `Cn1c2c(c(=O)n(C)c1=O)C(c1cccc(F)c1)C(C#N)=C(N)O2` (configuration not stated), the activity change is reported as 5.24% (inactive).
For `COc1cc(/C=C(/NC(=O)c2ccc(Cl)cc2Cl)C(=O)O)cc(OC)c1OC`, the activity change was 2.22% (inactive).
In the case of `COc1cccc(CC2(CO)CCN(Cc3cnc(-c4cccc(C)c4)nc3)CC2)c1`, the activity change is reported as -64.4% (active).
For `COc1ccc(C(O)(C2CCCCC2)C(CN2CCCC2)c2ccccc2)cc1` (configuration not stated), the activity change was -54.5% (active).
With `CCCCCc1c(-c2cccc(Br)c2)ncn1CCc1ccccc1OC` the activity change was -27.9% (inactive).
For `Nc1ccccc1-c1nc2ccncc2[nH]1`, the activity change was -6.01% (inactive).
For `COC(=O)CCCCC1=CCC2C(=O)C=C(O)C2C1` (configuration not stated), the activity change was 46.8% (inactive).
For `Cc1cc(NCc2cccnc2)no1`, the activity change was 3.61% (inactive).
With `CCCCN(C=O)c1c(CC)nc2c(OCc3ccccc3C(=O)OC)cccn12` the activity change was 0% (inactive).
For `O=C(CSc1ncnc2sccc12)N1CCN(C(=O)c2cccs2)CC1`, the activity change was -0.616% (inactive).
In the case of `S=C(Nc1ccccc1)Nc1ccc2ccccc2c1`, the activity change is reported as -11.8% (inactive).
With `Cc1cc(N2CCCC2)ccc1NC(=O)COc1ccc(Cl)cc1` the activity change was 2.28% (inactive).
With `CCN(CC)C(=O)[C@H]1CC(CC(=O)NCc2ccco2)C(=O)N2CCc3c([nH]c4ccccc34)[C@]12C` (some centres not stated) the activity change was 7.15% (inactive).
For `O=C(COC(=O)/C=C/c1ccc(Cl)cc1)NC1CCS(=O)(=O)C1` (configuration not stated), the activity change was 1.68% (inactive).
With `C/C(=N\Nc1nc2ccccc2[nH]1)c1cccs1` the activity change was -66.3% (active).
In the case of `S=C(c1ccccc1)N1CCCC1`, the activity change is reported as 9.49% (inactive).
For `C/C(=C\C(=O)c1ccccc1)Nc1cccc(O)c1`, the activity change was -52.1% (active).
With `CCOc1ccc(N(CC(=O)NCC2CCCO2)S(=O)(=O)c2ccc(C)cc2)cc1` (configuration not stated) the activity change was 7.07% (inactive).
With `CC(C)OCC(O)CN1CCN(C(c2ccccc2)c2ccccc2)CC1` (configuration not stated) the activity change was -6.29% (inactive).
In the case of `O=C(NCC(O)c1ccc([N+](=O)[O-])cc1)C1CCCCC1` (configuration not stated), the activity change is reported as -13.9% (inactive).
In the case of `O=C(Nc1ccc(F)cc1)N1CCN(c2ccc(F)cc2)CC1`, the activity change is reported as 2.96% (inactive).
With `Cc1nc(/N=C(\N)NC(=O)NC2CCCCC2)nc2ccccc12` the activity change was -104% (active).
